In all, about 22,000 compounds went through this assay and about 1,100 (5%) were called active. The full list was thinned out, with actives kept by preference. Values without a mark were called inactive. No stated cut-off is given here; in the data, active means activity score above about 55%; inconclusive means no clear call, values can overlap the other calls; inactive means below that.
test: inhibitors of intracellular Trypanosoma cruzi, primary screen, cell-based, plate reader, single point, set 2 (AID 651903); conditions: intracellular Trypanosoma cruzi in host cells, at 5.01 µM, stronger effect = higher value;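 further: parasites and compound incubated about four days before reading; 0% = median of neutral control wells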

| Structure (SMILES) | activity score (inhibition) |
| --- | --- |
| C[C@@H]1CN([C@@H](C)CO)C(=O)c2cc(NS(=O)(=O)c3ccccc3)ccc2O[C@@H]1CN(C)Cc1ccc(C(=O)Nc2ccccc2N)cc1 | 34.8% |
| C[C@@H]1CN([C@H](C)CO)C(=O)c2cc(NC(=O)Nc3ccc4c(c3)OCO4)ccc2O[C@@H]1CN(C)Cc1ccc(C(F)(F)F)cc1 | 2.66% |
| C[C@@H]1CN([C@H](C)CO)C(=O)Cc2cc(NC(=O)NC3CCCCC3)ccc2O[C@H]1CN(C)Cc1ccc(Cl)c(Cl)c1 | 7.26% |
| COc1ccc(NC(=O)Nc2ccc3c(c2)CC(=O)N([C@@H](C)CO)C[C@H](C)[C@H](CN(C)C(=O)Nc2ccc4c(c2)OCO4)O3)cc1 | -16.4% |
| C[C@@H]1CN([C@@H](C)CO)C(=O)c2cccc(NC(=O)CCCCCC(=O)Nc3ccccc3N)c2O[C@@H]1CN(C)CC1CCCCC1 | 17.2% |
| C[C@H]1CN([C@@H](C)CO)C(=O)Cc2cc(NC(=O)Nc3cccc4ccccc34)ccc2O[C@@H]1CN(C)S(C)(=O)=O | -12.5% |
| COc1ccc(CN(C)C[C@H]2Oc3ccc(NC(=O)Cc4ccccc4)cc3CC(=O)N([C@@H](C)CO)C[C@@H]2C)cc1 | 71.7% (active) |
| C[C@H](CO)N1C[C@H](C)[C@@H](CN(C)S(=O)(=O)c2ccccc2)Oc2c(NC(=O)c3ccc(-c4nccs4)cc3)cccc2C1=O | 20.1% |
| Cc1ccc(S(=O)(=O)N(C)C[C@@H]2Oc3c(NC(=O)c4nc5ccccc5s4)cccc3C(=O)N([C@H](C)CO)C[C@@H]2C)cc1 | 81.1% (active) |
| C[C@H]1CN([C@@H](C)CO)C(=O)c2cccc(NC(=O)CCCCCC(=O)Nc3ccccc3N)c2O[C@@H]1CN(C)S(=O)(=O)c1cn(C)cn1 | -40.6% |
| C[C@@H]1CN([C@H](C)CO)C(=O)c2cccc(NC(=O)Nc3cccc4ccccc34)c2O[C@@H]1CN(C)C(=O)Nc1cccc2ccccc12 | 4.54% |
| COc1ccc(CN(C)C[C@@H]2Oc3ccc(NS(=O)(=O)c4ccc(OC)cc4)cc3C(=O)N([C@H](C)CO)C[C@H]2C)cc1 | 3.29% |
| Cc1noc(C)c1S(=O)(=O)N(C)C[C@H]1Oc2ccc(NC(=O)Nc3cccc4ccccc34)cc2CC(=O)N([C@@H](C)CO)C[C@H]1C | 23.8% |
| COc1ccc(S(=O)(=O)Nc2cccc3c2O[C@@H](CN(C)S(=O)(=O)c2ccc(F)cc2)[C@H](C)CN([C@H](C)CO)C3=O)cc1 | -4.59% |
| C[C@H](CO)N1C[C@H](C)[C@H](CN(C)CC2CCCCC2)Oc2ccc(NC(=O)CCN3CCOCC3)cc2CC1=O | -39.1% |
| C[C@H]1CN([C@@H](C)CO)C(=O)c2cccc(NS(C)(=O)=O)c2O[C@@H]1CN(C)C(=O)Nc1ccc(F)cc1 | -4.72% |
| CC(C)NC(=O)Nc1cccc2c1O[C@@H](CN(C)S(=O)(=O)c1ccc(F)cc1)[C@@H](C)CN([C@H](C)CO)C2=O | -25.4% |
| COc1ccc(S(=O)(=O)Nc2ccc3c(c2)C(=O)N([C@@H](C)CO)C[C@@H](C)[C@@H](CN(C)S(C)(=O)=O)O3)cc1 | -8.35% |
| Cc1ccc(S(=O)(=O)N(C)C[C@H]2Oc3ccc(NC(=O)Nc4cccc5ccccc45)cc3CC(=O)N([C@H](C)CO)C[C@H]2C)cc1 | 60.6% (active) |
| C[C@@H]1CN([C@H](C)CO)C(=O)c2cc(NC(=O)CCCCCC(=O)Nc3ccccc3N)ccc2O[C@@H]1CN(C)S(=O)(=O)c1ccc(Cl)cc1 | 15.5% |

| Structure (SMILES) | activity score (inhibition) |
| --- | --- |
| C[C@H](CO)N1C[C@H](C)[C@H](CN(C)C(=O)Nc2cccc3ccccc23)Oc2ncc(C#Cc3ccccc3)cc2C1=O | 67.5% (active) |
| C[C@@H]1CN([C@H](C)CO)C(=O)Cc2cc(NS(=O)(=O)c3ccc(Cl)cc3)ccc2O[C@@H]1CN(C)S(=O)(=O)c1ccc(Cl)cc1 | 67.3% (active) |
| COc1ccc(NC(=O)Nc2cccc3c2O[C@H](CN(C)S(=O)(=O)c2cn(C)cn2)[C@H](C)CN([C@@H](C)CO)C3=O)cc1 | -20.8% |
| C[C@@H]1CN([C@@H](C)CO)C(=O)c2cccc(NC(=O)c3nc4ccccc4s3)c2O[C@H]1CN(C)S(=O)(=O)c1cccs1 | 28.4% |
| C[C@@H]1CN([C@@H](C)CO)C(=O)Cc2cc(NC(=O)Cc3ccccc3)ccc2O[C@@H]1CN(C)Cc1ccc(Oc2ccccc2)cc1 | 65.6% (active) |
| C[C@H](CO)N1C[C@H](C)[C@H](CN(C)Cc2ccncc2)Oc2ccc(NC(=O)Cc3cn(C)c4ccccc34)cc2CC1=O | 4.58% |
| C[C@@H]1CN([C@H](C)CO)C(=O)c2cc(NC(=O)Cn3cnnn3)ccc2O[C@@H]1CN(C)Cc1ccc(C(F)(F)F)cc1 | -1.8% |
| C[C@@H]1CN([C@@H](C)CO)C(=O)c2cccc(N(C)C)c2O[C@H]1CN(C)S(=O)(=O)c1cccs1 | -13.3% |
| C[C@@H]1CN([C@H](C)CO)C(=O)c2cccc(NC(=O)c3nc4ccccc4s3)c2O[C@@H]1CN(C)C | -35.8% |
| C[C@@H]1CN([C@H](C)CO)C(=O)c2cccc(NC(=O)Nc3ccc(C(F)(F)F)cc3)c2O[C@H]1CN(C)S(=O)(=O)c1ccc(Cl)cc1 | 36.7% |
| C[C@H](CO)N1C[C@H](C)[C@H](CN(C)CC2CCCCC2)Oc2ccc(NC(=O)CCCCCC(=O)Nc3ccccc3N)cc2C1=O | 0.222% |
| C[C@H]1CN([C@@H](C)CO)C(=O)c2cccc(NC(=O)C3CCCCC3)c2O[C@H]1CN(C)Cc1ccc(C(F)(F)F)cc1 | 6.51% |
| COc1ccc(NC(=O)Nc2ccc3c(c2)CC(=O)N([C@@H](C)CO)C[C@@H](C)[C@@H](CN(C)Cc2ccc(C(F)(F)F)cc2)O3)cc1 | 76% (active) |
| COc1ccc(NC(=O)Nc2cccc3c2O[C@H](CN(C)Cc2ccncc2)[C@@H](C)CN([C@@H](C)CO)C3=O)cc1 | 2.96% |
| C[C@H](CO)N1C[C@H](C)[C@@H](CN(C)C)Oc2ccc(N(C)C)cc2C1=O | -14.7% |
| C[C@@H]1CN([C@H](C)CO)C(=O)c2cc(NC(=O)Cc3cn(C)c4ccccc34)ccc2O[C@H]1CN(C)S(C)(=O)=O | -9.14% |
| Cc1ccc(S(=O)(=O)Nc2cccc3c2O[C@H](CN(C)CC2CCCCC2)[C@H](C)CN([C@H](C)CO)C3=O)cc1 | 2.35% |
| COc1cc(/C=N\NC(=O)CCCCCCC(=O)NO)c(Br)cc1O | 22.6% |
| C[C@@H]1CN([C@H](C)CO)C(=O)Cc2cc(NC(=O)Nc3ccc(C(F)(F)F)cc3)ccc2O[C@@H]1CN(C)S(=O)(=O)c1ccccc1 | 70% (active) |
| C[C@@H]1CN([C@@H](C)CO)C(=O)c2cccc(NC(=O)Nc3cccc4ccccc34)c2O[C@H]1CN(C)S(=O)(=O)c1ccccc1 | -9.51% |

| Structure (SMILES) | activity score (inhibition) |
| --- | --- |
| CCCC(O)C#Cc1cnc2c(c1)C(=O)N([C@H](C)CO)C[C@H](C)[C@H](CN(C)Cc1ccc(F)cc1)O2 (stereo partly drawn) | 18.5% |
| COc1ccc(S(=O)(=O)Nc2cccc3c2O[C@H](CN(C)S(=O)(=O)c2ccc(OC)cc2)[C@@H](C)CN([C@H](C)CO)C3=O)cc1 | 8.53% |
| C[C@@H]1CN([C@@H](C)CO)C(=O)c2cccc(N(C)C)c2O[C@@H]1CN(C)S(C)(=O)=O | -23.1% |
| C[C@@H]1CN([C@@H](C)CO)C(=O)c2cccc(NC(=O)Nc3ccc(C(F)(F)F)cc3)c2O[C@@H]1CN(C)S(=O)(=O)c1ccc(F)cc1 | 71.6% (active) |
| C[C@@H]1CN([C@@H](C)CO)C(=O)c2cc(NS(=O)(=O)c3ccc(Cl)cc3)ccc2O[C@H]1CN(C)S(=O)(=O)c1cn(C)cn1 | -11.5% |
| C[C@H]1CN([C@@H](C)CO)C(=O)Cc2cc(NC(=O)Cc3ccccc3)ccc2O[C@H]1CN(C)S(=O)(=O)c1ccc(Cl)cc1 | 30.9% |
| C[C@H]1CN([C@@H](C)CO)C(=O)CCCn2nncc2CO[C@H]1CN(C)Cc1cccc(C(=O)O)c1 | -16.6% |
| CNC[C@H]1Oc2c(NC(=O)C3CC3)cccc2C(=O)N([C@@H](C)CO)C[C@@H]1C | -26.9% |
| COc1ccc(NC(=O)N(C)C[C@@H]2Oc3ncc(-c4cccc(OC)c4)cc3C(=O)N([C@H](C)CO)C[C@@H]2C)cc1 | 16.6% |
| CC(C)NC(=O)N(C)C[C@@H]1Oc2c(NC(=O)c3nc4ccccc4s3)cccc2C(=O)N([C@H](C)CO)C[C@H]1C | 47.9% |
| C[C@H]1CN([C@@H](C)CO)C(=O)Cc2cc(NS(=O)(=O)c3ccccc3)ccc2O[C@H]1CN(C)Cc1ccc(C(=O)Nc2ccccc2N)cc1 | 69.5% (active) |
| C[C@H]1CN([C@@H](C)CO)C(=O)c2cccc(NS(=O)(=O)c3ccccc3)c2O[C@@H]1CN(C)C(=O)Nc1ccc(C(F)(F)F)cc1 | 34.3% |
| COc1ccc(S(=O)(=O)N(C)C[C@H]2Oc3c(NS(=O)(=O)c4ccc(F)cc4)cccc3C(=O)N([C@H](C)CO)C[C@H]2C)cc1 | 71.9% (active) |
| C[C@@H]1CN([C@@H](C)CO)C(=O)c2cc(NC(=O)Nc3ccc4c(c3)OCO4)ccc2O[C@@H]1CN(C)Cc1ccc(Oc2ccccc2)cc1 | 17.5% |
| C[C@H](CO)N1C[C@H](C)[C@H](CN(C)C)Oc2ncc(/C=C/c3ccccc3)cc2C1=O | 71.7% (active) |
| Cc1noc(C)c1NC(=O)Nc1ccc2c(c1)C(=O)N([C@@H](C)CO)C[C@H](C)[C@H](CN(C)CC1CCCCC1)O2 | 7.21% |
| C[C@H]1CN([C@@H](C)CO)C(=O)Cc2cc(NC(=O)NC3CCCCC3)ccc2O[C@@H]1CN(C)Cc1ccc(Oc2ccccc2)cc1 | 75.3% (active) |
| COc1ccc(CN(C)C[C@@H]2Oc3ccc(NC(=O)Nc4ccc5c(c4)OCO5)cc3CC(=O)N([C@H](C)CO)C[C@H]2C)cc1 | 26.4% |
